Where “and” joins values, the source holds several entries; their conditions need not be identical. Identical values can stand only once. A number with no mark means an inactive call. Results filed as inconclusive are left out. Calls of active or inactive are those of the source. Unless noted, the call rests on the fitted dose curve; in most records, active means well fitted curve in the direction sought with a large enough effect in the repeat runs; inconclusive means weak or mixed curves; inactive means no such curve, though single readings can be large; an effect the other way counts as inactive or inconclusive.

For test [1], the target named is Luciferin 4-monooxygenase (Photinus pyralis) (UniProt P08659). As to the kind of experiment: qHTS assay to identify small molecule inhibitors of firefly luciferase (AID 1224835). Further: on the % scale 0 is the no-effect control and ±100 the full control effect; nearly all actives have a fitted effect of over 25% in size. Put shortly:
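Inhibition of purified Photinus luciferase is measured by luminescence. Substrate levels (D-luciferin, ATP) sit at their KM values. Each compound is tested in a concentration series.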

Test [2] in a line: qHTS assay to identify small molecule agonists of the constitutive androstane receptor (CAR) signaling pathway - cell viability counter screen (AID 1224836). Further: nearly all actives have a fitted effect of over 45% in size. Further: potency means the concentration at half of the fitted maximal effect. In a few lines: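 Counter screen multiplexed with the CAR reporter readout: HepG2 cells co-transfected with hCAR and the CYP2B6-2.2kb construct receive a 15-concentration compound series and 0.75 uM PK11195 (final), then CellTiter-Fluor fluorescence is read after 23 h.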

A short description of test [3]: qHTS assay to identify small molecule antagonists of the constitutive androstane receptor (CAR) signaling pathway - cell viability counter screen (AID 1224837). Further: nearly all actives have a fitted effect of over 45% in size. Further: potency means the concentration at half of the fitted maximal effect. In a few lines: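 Cytotoxicity counter-screen: CellTiter-Fluor fluorescence after 23 h compound exposure (15-point qHTS) in double-stable HepG2-CYP2B6-hCAR cells, with 50 nM CITCO added.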
Test [4] deals with Nuclear receptor subfamily 1 group I member 3 (Homo sapiens) (UniProt Q14994). As to the kind of experiment: qHTS assay to identify small molecule antagonists of the constitutive androstane receptor (CAR) signaling pathway (AID 1224838).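 Further: HepG2 cells stably expressing hCAR with CYP2B6 luciferase reporter stimulated by CITCO; nearly all actives have a fitted effect of over 40% in size.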 Further: potency means the concentration at half of the fitted maximal effect. Put shortly:
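Antagonism measured as luciferase signal (ONE-Glo, 30 min, room temperature) in CAR-stimulated cells: HepG2-CYP2B6-hCAR double-stable line exposed 24 hr at 37 C to compound in a 15-point series plus 50 nM CITCO.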

The target is the same in test [5]. As to the kind of experiment: qHTS assay to identify small molecule agonists of the constitutive androstane receptor (CAR) signaling pathway (AID 1224839). Further: on the % scale 0 is the no-effect control and ±100 the full control effect; nearly all actives have a fitted effect of over 15% in size. Put shortly: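 A 15-concentration quantitative screen uses HepG2 cells co-transfected stably with human CAR and CYP2B6-2.2kb reporter. Treatment lasts 24 h with 0.75 uM PK11195 final present; ONE-Glo luminescence is the signal.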

A short description of test [6]: qHTS assay to identify small molecule antagonists of the estrogen related receptor signaling pathway with the pleiotropic PPARgamma coactivator (PGC) from Tox21 10K library - cell viability counter screen (AID 1224840; active means well fitted cell-killing curve with a large enough effect in the repeat runs, not every such curve was filed as active; further: nearly all actives have a fitted effect of over 40% in size; further: potency means the concentration at half of the fitted maximal effect). In a few lines: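 Counter-screen for cytotoxicity: after 17.5 h compound exposure at 37 C, CellTiter-Fluor reagent added to PGC/ERR cells for 30 min and fluorescence read. Cells were seeded at 2,000 per well 6 h before dosing.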

Test [7] concerns the target Thyrotropin receptor (Homo sapiens) (UniProt P16473). As to the kind of experiment: qHTS assay to identify small molecule agonists of the thyroid stimulating hormone receptor (TSHR) signaling pathway (AID 1224843; calls by dose curve; further: on the % scale 0 is the no-effect control and ±100 the full control effect; nearly all actives have a fitted effect of over 45% in size). Put shortly: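 Agonist activity read as cAMP rise via d2/cryptate HTRF competition, 1 h room-temperature detection, in HEK293 cells expressing TSHR. Fifteen-point titrations, each run in triplicate, with a 30 min room-temperature incubation beforehand.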

A short description of test [8]: qHTS assay to identify small molecule agonists of H2AX - cell viability counter screen (AID 1224847; calls by dose curve; further: nearly all actives have a fitted effect of over 30% in size; further: potency means the concentration at half of the fitted maximal effect). In a few lines:
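We seed wild-type CHO-K1 cells overnight, treat them for 3 hr at 37C with compounds in 15-concentration series, and quantify remaining viability by CellTiter-Glo luminescence.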

The nature of test [9]: qHTS assay to identify small molecule antagonists of the estrogen related receptor (ERR) signaling pathway from Tox21 library (AID 1224848). Further: potency means the concentration at half of the fitted maximal effect; nearly all actives have a fitted effect of over 50% in size. Put shortly: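 Luciferase luminescence (ONE-Glo, 30 min room temperature) was the read-out. Cells of the NTP-supplied ERR line, 2,000 per well, were given 6 h at 37 C before compound addition in DMSO and 18 h exposure at 37 C.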
A short description of test [10]: qHTS assay to identify small molecule agonists of the estrogen related receptor (ERR) signaling pathway from Tox21 library (AID 1224849; calls by dose curve; further: on the % scale 0 is the no-effect control and ±100 the full control effect; nearly all actives have a fitted effect of over 15% in size). The note with it: ERR reporter cell line, ONE-Glo luciferase, 18 h. In a few lines:
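Luminescent agonist read-out (One-Glo, 30-minute room-temperature incubation) following 18-hour compound treatment at 37 C of the ERR cell line, which had been plated 6 hours before dosing.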

The nature of test [11]: qHTS RealTime-Glo MT Cell Viability Assay in HepG2 cells - 24 hour (AID 1224867). Further: nearly all actives have a fitted effect of over 50% in size. Further: potency means the concentration at half of the fitted maximal effect. Put shortly: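 Real-time, nonlytic viability: 600 HepG2 cells/well mixed with NanoLuc enzyme plus prosubstrate; 5 h settle, compound (DMSO) added by pintool; luminescence monitored over 40 h at 37 C.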
The nature of test [12]: qHTS RealTime-Glo MT Cell Viability Assay in HEK293 cells - 32 hour (AID 1224868). Further: nearly all actives have a fitted effect of over 50% in size. Further: potency means the concentration at half of the fitted maximal effect. Put shortly: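 Cells + reagent dispensed (600 cells/well, HEK293) → 5 h at 37 C/5% CO2 → 23 nL compound in DMSO pinned → 40 h at 37 C → luminescence read at 0, 8, 16, 24, 32, 40 h.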
Test [13] is described as follows: A CellTox Green Cytotoxicity Assay to monitor cytotoxicity in HEK293 cells - 40 hour (AID 1224871). Further: nearly all actives have a fitted effect of over 45% in size. Further: potency means the concentration at half of the fitted maximal effect. In a few lines: (§1)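 Fluorescence from a DNA-binding dye excluded by viable cells was measured repeatedly in the same HEK293 wells (600 cells/well) during continuous compound exposure at 37 C. Each assay gives one read point: 0, 8, 16, 24, 32 or 40 h.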
The nature of test [14]: qHTS assay to identify small molecule agonists of the hypoxia (HIF-1) signaling pathway - cell viability counter screen (AID 1224844; calls by dose curve; further: nearly all actives have a fitted effect of over 50% in size; further: potency means the concentration at half of the fitted maximal effect). In a few lines: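 Cytotoxicity measured by CellTiter-Glo ATP luminescence in the wells also read for beta-lactamase signal. Cells were HRE-bla ME-180 (2,000/well, 0.5% dialyzed FBS), exposed to compounds for 17 h at 37C.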
Test [15] can be described thus: qHTS assay to identify small molecule agonists of H2AX (AID 1224845; active means well fitted activation curve with a large enough effect in the signal ratio in the repeat runs, not every such curve was filed as active; the % refers to the signal ratio; further: potency means the concentration at half of the fitted maximal effect). Put shortly:
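Phospho-H2AX Ser139 measured by HTRF (ex 320 nm; em 665 and 620 nm) after 24 hr antibody incubation. Compounds, 15 concentrations, 0.76% DMSO, were applied to CHO-K1 cells for 3hr at 37C before lysis.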

A short description of test [16]: qHTS assay to identify small molecule agonists of the hypoxia (HIF-1) signaling pathway (AID 1224846; active means well fitted activation curve with a large enough effect in the signal ratio in the repeat runs, not every such curve was filed as active; the % refers to the signal ratio; further: on the % scale 0 is the no-effect control and ±100 the full control effect). In a few lines: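 Compounds added to ME-180 cells carrying hypoxia-response-element beta-lactamase reporter (0.5% dialyzed FBS, 5 h preplating), 17 h at 37C; agonist activity detected by CCF4-AM B/G FRET read-out.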
The nature of test [17]: A CellTox Green Cytotoxicity Assay to monitor cytotoxicity in HEK293 cells - 0 hour (AID 1224869). Put shortly: as §1
Test [18] in a line: qHTS RealTime-Glo MT Cell Viability Assay in HepG2 cells - 40 hour (AID 1224870). Further: nearly all actives have a fitted effect of over 50% in size. Further: potency means the concentration at half of the fitted maximal effect. In a few lines: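 Real-time viability: cells seeded at 600 per well together with NanoLuc and cell-permeant prosubstrate, compounds added after 5 h incubation. Luminescence tracked at 0, 8, 16, 24, 32 and 40 h of exposure.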

Chain of Luciferin 4-monooxygenase (Photinus pyralis) (P08659 whole entry, looked up): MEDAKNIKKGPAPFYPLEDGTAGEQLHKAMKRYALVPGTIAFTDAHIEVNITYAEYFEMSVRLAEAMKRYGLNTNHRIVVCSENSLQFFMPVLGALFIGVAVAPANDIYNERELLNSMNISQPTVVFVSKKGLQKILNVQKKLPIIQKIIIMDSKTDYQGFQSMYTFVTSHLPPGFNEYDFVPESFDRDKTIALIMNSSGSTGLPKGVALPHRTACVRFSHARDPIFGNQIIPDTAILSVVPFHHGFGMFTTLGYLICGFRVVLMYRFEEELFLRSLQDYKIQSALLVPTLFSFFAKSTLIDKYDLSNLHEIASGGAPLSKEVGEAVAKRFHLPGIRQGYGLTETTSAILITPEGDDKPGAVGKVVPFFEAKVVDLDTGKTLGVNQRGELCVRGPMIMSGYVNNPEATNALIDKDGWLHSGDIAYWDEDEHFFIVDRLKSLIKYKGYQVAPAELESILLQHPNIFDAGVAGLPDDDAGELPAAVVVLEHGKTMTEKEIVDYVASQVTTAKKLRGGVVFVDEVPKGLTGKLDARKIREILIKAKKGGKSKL
Chain of Thyrotropin receptor (Homo sapiens) (P16473 whole entry, looked up): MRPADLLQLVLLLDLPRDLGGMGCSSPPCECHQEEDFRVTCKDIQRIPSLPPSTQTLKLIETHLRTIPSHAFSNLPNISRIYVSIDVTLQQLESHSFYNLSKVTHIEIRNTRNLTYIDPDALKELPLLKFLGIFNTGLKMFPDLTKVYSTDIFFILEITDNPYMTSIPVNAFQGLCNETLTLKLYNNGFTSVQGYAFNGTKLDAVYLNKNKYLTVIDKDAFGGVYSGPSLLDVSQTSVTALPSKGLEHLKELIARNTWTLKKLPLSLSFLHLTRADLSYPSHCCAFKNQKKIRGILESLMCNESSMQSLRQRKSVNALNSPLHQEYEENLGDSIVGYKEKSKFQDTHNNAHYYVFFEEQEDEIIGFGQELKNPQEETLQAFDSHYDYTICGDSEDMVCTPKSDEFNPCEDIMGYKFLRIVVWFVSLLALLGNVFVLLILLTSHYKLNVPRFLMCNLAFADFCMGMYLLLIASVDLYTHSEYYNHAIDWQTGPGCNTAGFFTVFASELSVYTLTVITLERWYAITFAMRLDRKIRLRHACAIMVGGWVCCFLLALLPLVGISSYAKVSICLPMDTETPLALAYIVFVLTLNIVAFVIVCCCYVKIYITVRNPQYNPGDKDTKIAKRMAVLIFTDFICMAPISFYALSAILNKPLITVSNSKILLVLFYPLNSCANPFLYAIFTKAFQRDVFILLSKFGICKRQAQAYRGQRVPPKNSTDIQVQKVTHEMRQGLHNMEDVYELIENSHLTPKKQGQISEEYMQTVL
Chain of Nuclear receptor subfamily 1 group I member 3 (Homo sapiens) (Q14994 whole entry, looked up): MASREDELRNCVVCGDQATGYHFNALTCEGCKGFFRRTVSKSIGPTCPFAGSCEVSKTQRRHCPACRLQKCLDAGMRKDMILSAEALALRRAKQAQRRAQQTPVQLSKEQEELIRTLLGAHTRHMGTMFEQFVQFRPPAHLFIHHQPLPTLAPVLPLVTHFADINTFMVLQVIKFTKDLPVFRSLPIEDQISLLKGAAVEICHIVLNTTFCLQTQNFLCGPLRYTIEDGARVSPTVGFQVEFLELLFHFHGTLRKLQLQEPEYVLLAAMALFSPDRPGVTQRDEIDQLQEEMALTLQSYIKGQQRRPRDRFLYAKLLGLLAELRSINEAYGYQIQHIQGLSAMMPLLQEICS

Take `CCCCCCCCCCCCN(CCO)CCO`: the Potency entry in test [1], in test [5] and in test [7] was “inactive” throughout. Besides, the Potency in test [2] is 68.3 µM (active); in test [3], 68.3 µM (active); in [4] it was 68.3 µM (active); in [6], 60.9 µM (active); in test [8] it was 100 µM (active); in test [9], 60.9 µM (active). Also, the figures for the Potency in [11], in [12] and in [13] were 48.8 µM (active), 43.5 µM (active) and 54.7 µM (active), respectively. In addition, the activity change, positive = activation in test [10] (at 92.4 µM (top of the series) unless noted) is -79.7%.

With `O=C1OC(=O)c2ccc3c4c(ccc1c24)C(=O)OC3=O`, the Potency entry in test [1], in [2], in [3], in [4], in test [5] and in [6] was “inactive” throughout. For the same compound, the Potency result in [7], in [14], in [15], in [8], in test [11] and in test [12] was “inactive” each time. The Potency entry in test [17] and in test [13] was “inactive” each time. Moreover, the compound was called inactive in test [16].

As for `CSc1ccc2c(c1)N(CCC1CCCCN1C)c1ccccc1S2` (centres undefined), the Potency entry in test [1], in test [4], in [5], in test [7] and in test [17] was “inactive” in each case. The Potency is 48.4 µM (active) in [2]; 54.3 µM (active) in test [3]; 30.5 µM (active) and 29.8 µM (active) in test [6]; 21.8 µM (active) and 21.3 µM (active) in test [14]; 50.3 µM (active) and 55.2 µM (active) in test [8]; 27.2 µM (active) in [9]. The Potency is 48.8 µM (active) and 23.9 µM (active) in [11]; 15.4 µM (active) in test [12]; 30.8 µM (active) in test [18]; 30.8 µM (active) in test [13]. The results for the activity change, positive = activation in test [10] (at 42.5 µM (top of the series)) and in test [10] (at 92.4 µM (top of the series)) were -67.5% and -73.9%, respectively.

`O=C(O)Cc1ccc(OCCNC[C@H](O)c2ccccc2)cc1`: the Potency result in test [1], in test [2], in test [3], in test [4], in [5] and in [6] was “inactive” each time. For the same compound, the Potency result in test [7], in test [14], in test [11], in test [12], in test [18] and in test [13] was “inactive” in each case. Further, the compound was classed as inactive in [16].

Regarding `CC(C)C(=O)OCc1ccccc1`, the Potency entry in test [1], in [2], in test [3], in test [4], in test [5] and in test [6] was “inactive” in each case. In addition, the Potency entry in test [7], in test [14], in test [8] and in test [11] was “inactive” each time. Besides, the compound was classed as inactive in [16].

For `OCCCc1cccnc1`, the Potency entry in [1], in [2], in test [3], in [4], in test [5] and in test [6] was “inactive” each time. The Potency result in [7], in test [14], in [15], in test [8], in test [11] and in test [12] was “inactive” each time. Besides, the Potency entry in [17] and in test [13] was “inactive” in each case. In addition, the result in [16] was inactive.

Turning to `O=C[C@H](O)[C@H](O)[C@H](O)CO`, the Potency result in test [1], in test [2], in [3], in test [4], in [5] and in test [6] was “inactive” throughout. Also, the Potency entry in [7], in test [14], in test [15], in test [8], in test [11] and in test [12] was “inactive” each time. Further, the Potency entry in test [18] and in [13] was “inactive” each time. In addition, the compound was classed as inactive in test [16].

Take `Cn1cnc2ncnc(N)c21`: the Potency entry in [1], in test [2], in test [3], in test [4], in test [5] and in [6] was “inactive” each time. Further, the Potency entry in test [7], in test [14], in test [15], in test [8], in test [11] and in test [12] was “inactive” throughout. Besides, the Potency entry in [18] and in test [13] was “inactive” throughout. Further, the call in test [16] was inactive.

As for `CCCCCCCCCCCCOC(=O)c1cc(O)c(O)c(O)c1`, the Potency entry in [1], in test [5], in [7] and in [17] was “inactive” each time. Besides, the Potency in [2] is 68.3 µM (active); in test [3], 68.3 µM (active); in [4], 76.6 µM (active); in test [6] it was 30.5 µM (active) and 6.11 µM (active); in [14], 48.8 µM (active) and 54.9 µM (active); in [15], 11.3 µM (active). Also, the Potency in test [8] is 100 µM (active); in test [11], 54.7 µM (active) and 49 µM (active); in test [12], 3.87 µM (active) and 3.47 µM (active); in [18], 54.9 µM (active); in test [13], 34.5 µM (active) and 49 µM (active).
